Consider 27 molecules from PubChem BioAssay AID2546 (National Center for Advancing Translational Sciences (NCATS), 2010).

Molecules are shown by their SMILES. In all, about 310,000 compounds went through this assay and about 11,000 (3.5%) were called active. Inconclusive results (about 8%) are left out. Calls come from the whole dose curve; as a rule, active = well fitted inhibition curve with a large enough effect; inconclusive = small, poorly fitted or top-dose-only effect, or effect the other way; inactive = flat fitted curve, though single readings scatter. The entries come from a sample that favours actives as a whole. A call without a number means that no potency is given here.
Potency is the fitted concentration of half-maximal effect.

This assay can be described thus: VP16 counterscreen qHTS for inhibitors of ROR gamma transcriptional activity. Note: nearly all actives have a fitted effect of over 50% in size. As to conditions: Drosophila S2 Gal4-VP16 UAS-luciferase, luminescence, 20 h; series mostly up to 53.6 µM. The text has this: NIH Molecular Libraries Probe Production Network [MLPCN]
NIH Chemical Genomics Center [NCGC]
Assay Provider: Dan Littman, New York University
The retinoic acid-related orphan receptor (ROR) gamma is a transcription factor that has a central role in the differentiation of Th17 cells, a subset of T helper cells that secrete the inflammatory cytokines IL-17, IL-17F, and IL-22. Th17 cells have been implicated in graft versus host disease, autoimmune disease and asthma. ROR gamma is induced in naive T helper cells in the presence of TGF-beta combined with IL-6, IL-21, or IL-23, and thereafter directs the expression of the Th17 lineage cytokines. To identify nonspecific inhibitors, a Drosophila Schneider cell line was stably transfected with two vectors: a gene expressing a fusion of the Gal4 DNA binding domain and VP16 transactivation domain under the control of the metallothionine promoter and a Photinus luciferase reporter regulated by the Gal4 binding site enhancer, UAS. […] Small molecule inhibitors that inhibit components common to the RORgt and VP16 assays, such as the Gal4 DNA binding domain or the UAS luciferase reporter, will be active in both assays and thus scored as nonspecific.
For screening, 600 cells in 4 uL/well were dispensed into white solid 1536-well plates (Grenier) using a solenoid-based dispenser. Following transfer of 23 nL compound or DMSO vehicle by a pin tool, the plates were incubated 1 hr at ambient temperature, and 1 uL/well copper sulfate (700 uM final concentration) was added. The plates were centrifuged 15 s at 1000 RPM and incubated 20 hr at ambient temperature. After addition of 1.5 uL Photinus luciferase detection reagent, the plates were incubated 10 min at ambient temperature and then read by a ViewLux (Perkin Elmer) to detect luminescence.
(In general: A counterscreen serves to expose hits that act by an unwanted route or on another target.)
As for `COc1c(Cl)cc(C(=O)Nc2ccc(Cl)cn2)cc1Cl`, the Potency result is “inactive”.
Next, `CC1CCN(Cc2nc(-c3ccc(Cl)cc3)no2)CC1`: “inactive”; `O=C(C[C@H]1C(=O)N(c2ccc(F)c(F)c2)C[C@@H]1Cc1ccccc1)Nc1ccccc1`: “inactive”.
Next, `O=c1[nH][nH]c(=O)c2cc(N3CCCC3)ccc12`: “inactive”; `CN(c1ccc2nc3ccccc3c(=O)n2n1)C1CCCCC1`: 1.12 µM (active); `COC(=O)[C@H](Cc1ccccc1)NC(=O)Nc1ccc(OC)cc1`: “inactive”.
Next, `COc1ccc(CNc2ncnc3ccccc23)cc1`: 7.08 µM (active); `Nc1nc(Nc2ccccc2F)nc(NC2CCCCC2)c1[N+](=O)[O-]`: “inactive”.
Take `O=c1c([N+](=O)[O-])cc(C(F)(F)F)cn1Cc1cccc(Cl)c1`: the Potency entry was “inactive”.
The value for `CC1CC(C)CN(c2ccc(S(=O)(=O)N3CCOCC3)cc2)C1` (configuration not stated) was “inactive”.
Turning to `CC(C)(C)c1ccc(SCCc2ccncc2)cc1`, the Potency is 17.8 µM (active).
The value for `COc1ccc(CCNC(=O)C(=O)NCC2OCCN2S(=O)(=O)c2ccc(F)cc2)cc1OC` (configuration not stated) was “inactive”; that for `CCN(CC)CCn1c(=S)[nH]c2ncccc2c1=O` was “inactive”.
On to `COc1ccccc1NC(=O)/C=C/C(N)=O`, for which the Potency was 4.47 µM (active).
The value for `CC(C)C[C@@H](NC(=O)[C@H]1CCCN1C(=O)Cc1ccccc1)C(N)=O` was “inactive”; that for `COc1cc2c(C(=O)O)c(C)n(C)c2c2ccccc12` was “inactive”; that for `Cc1cc(-c2nnc(SCC(=O)Nc3ccc(S(N)(=O)=O)cc3)n2N)n[nH]1` was “inactive”.
As to `CCN1CCN(C2CCCCC2NS(=O)(=O)c2ccc(Cl)cc2)CC1` (configuration not stated), the Potency entry was “inactive”.
Next, `Cc1onc(-c2c(Cl)cccc2Cl)c1C(=O)NNC(=O)c1c(-c2c(Cl)cccc2Cl)noc1C`: “inactive”.
The value for `C=CCNC(=S)NNC(=O)c1ccc(Br)o1` was “inactive”; that for `Cc1ccc(C(=O)N/C(=C\c2cn(S(=O)(=O)N(C)C)c3ccccc23)C(=O)N2CCCC2)cc1` was “inactive”.
Next, `CCCCc1cc(=O)oc2c(C)c(OCC(=O)N3CCC(C(N)=O)CC3)ccc12`: “inactive”; `COC(=O)c1cc(NC(=O)c2cccnc2)ccc1N1CCOCC1`: “inactive”.
As for `COc1ccc(C(C[N+](=O)[O-])n2nc(C)cc2C)cc1` (configuration not stated), the Potency is 10 µM (active).
Next, `O=C(NCc1ccccn1)c1cc(-c2ccccc2Cl)on1`: “inactive”; `Cc1ccc(-c2csc(NC3OC(=O)c4ccccc43)n2)cc1` (configuration not stated): “inactive”; `COc1cc2ccccc2cc1C(=O)Nc1ccc(NC(=O)c2cccs2)cc1`: “inactive”.
